Source: PubChem BioAssay
RORg inh: qHTS for inhibitors of ROR gamma transcriptional activity; Nuclear receptor ROR-gamma (Mus musculus), P51450; Drosophila S2 Gal4-RORgamma UAS-luciferase reporter, 20 h; Potency, µM (titrated, usually from 53.6 µM), inactives show top-dose activity change, negative = inhibition, actives largely listed as inhibitors; 5.4% of 310,000 active; also: nearly all actives have a fitted effect of over 60% in size
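Luminescence from a UAS-regulated Photinus luciferase reporter in stably transfected Drosophila Schneider cells is measured; decreased signal marks ROR gamma inhibition. Fusion expression is induced by 700 uM copper sulfate for 20 hr.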
DT40 TDP1 CPT: qHTS for Inhibitors of human tyrosyl-DNA phosphodiesterase 1 (TDP1): qHTS in cells in presence of CPT; chicken DT40 Tdp1-/-;hTDP1 cells + 20 nM CPT, ATP luminescence, 48 h; Potency, µM (top dose mostly 46.2 µM), for the others: at the highest dose activity change, negative = growth inhibition, actives largely listed as inhibitors; 12% of 420,000 active; AID 686979, 2013; also: nearly all actives have a fitted effect of over 55% in size
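Chicken DT40 Tdp1-/- cells complemented with human TDP1, 400 cells/well, exposed to compounds plus 20 nM camptothecin for at least 48 h at 37 C; viability read as ATP content by CellTiter-Glo luminescence.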
ELG1 repair inh: qHTS screen for small molecules that inhibit ELG1-dependent DNA repair in human embryonic kidney (HEK293T) cells expressing luciferase-tagged ELG1 | 2.3% of 330,000 active | Potency, µM (titrated, usually from 46.1 µM), for the others: at the highest dose activity change, negative = inhibition, actives largely listed as inhibitors | AID 504467, 2011 | HEK293T ELG1-luciferase reporter, luminescence, 16 h; DNA damage induced by 5-fluorouridine; also: nearly all actives have a fitted effect of over 55% in size
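Quantitative HTS, concentration-response format. 2,000 cells/well co-treated with 5-fluorouridine and compound, 16 hr in 5% CO2 at 37 °C; ONE-Glo luminescence read after 30 min.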
VP16 counter: VP16 counterscreen qHTS for inhibitors of ROR gamma transcriptional activity | Drosophila S2 Gal4-VP16 UAS-luciferase, luminescence, 20 h | Potency, µM (series often up to 53.6 µM), for the others: at the top dose activity, negative = inhibition, hits mostly inhibitors | 3.5% of 310,000 active | AID 2546, 2010;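 also: Gal4-VP16 expression switched on by copper sulfate through the metallothionein promoter; nearly all actives have a fitted effect of over 50% in size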
ALOX12 inh: Primary qHTS assay for inhibitors of human arachidonate 12S-lipoxygenase (ALOX12): Round 2; AID 1671190, 2021; Polyunsaturated fatty acid lipoxygenase ALOX12 (Homo sapiens), P18054; 1.1% of 580,000 active; Potency, µM (top dose mostly 108 µM), without a hit: at the highest dose activity change, negative = inhibition, actives largely listed as inhibitors; purified 12hLO, xylenol orange hydroperoxide absorbance
Target sequence (P18054 whole entry, looked up): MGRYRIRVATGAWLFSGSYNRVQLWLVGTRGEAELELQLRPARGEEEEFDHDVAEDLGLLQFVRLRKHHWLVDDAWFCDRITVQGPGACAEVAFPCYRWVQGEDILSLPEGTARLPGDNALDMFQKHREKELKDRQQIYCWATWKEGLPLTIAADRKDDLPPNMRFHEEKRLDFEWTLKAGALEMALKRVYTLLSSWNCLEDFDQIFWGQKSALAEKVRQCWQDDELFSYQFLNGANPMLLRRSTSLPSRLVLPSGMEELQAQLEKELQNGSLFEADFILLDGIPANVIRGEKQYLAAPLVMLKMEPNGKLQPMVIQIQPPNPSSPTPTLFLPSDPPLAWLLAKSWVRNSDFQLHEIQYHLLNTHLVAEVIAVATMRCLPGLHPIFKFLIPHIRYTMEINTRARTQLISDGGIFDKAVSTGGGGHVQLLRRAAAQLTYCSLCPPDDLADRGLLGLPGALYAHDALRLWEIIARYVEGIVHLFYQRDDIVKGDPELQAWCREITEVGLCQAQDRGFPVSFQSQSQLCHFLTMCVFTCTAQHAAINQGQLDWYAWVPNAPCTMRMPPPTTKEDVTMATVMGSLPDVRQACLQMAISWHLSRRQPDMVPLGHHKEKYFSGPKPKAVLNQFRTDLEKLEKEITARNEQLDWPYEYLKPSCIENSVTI
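Purified human 12hLO (150 nM final) in 25 mM Hepes, 0.01% Triton X-100, pH 7.0 was preincubated 15 min at room temperature with compound. Then 40 uM arachidonic acid was added, 30 min. Hydroperoxide was read by Fe-XO absorbance ratio 573/405 nm.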
DT40 TDP1 no CPT: qHTS for Inhibitors of human tyrosyl-DNA phosphodiesterase 1 (TDP1): qHTS in cells in absence of CPT; DT40 Tdp1-/- hTDP1 cells, no CPT, ATP luminescence, 48 h; Potency, µM (series often up to 46.2 µM), for inactives: at the highest dose activity change, negative = growth inhibition, usual class: inhibitors; 15% of 420,000 active; AID 686978, 2013; also: nearly all actives have a fitted effect of over 55% in size
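Chicken DT40 Tdp1-/- cells complemented with human TDP1, screened without camptothecin (DMSO vehicle only), 400 cells/well. Compounds pin-transferred, cells incubated at 37 °C for at least 48 hr. Growth read as ATP-dependent luminescence (CellTiter-Glo, 30 min at RT).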
An asterisk follows results filed as active; [ ] = dose if it differs, or a comment. In the library only some 15% were active in any assay of this set; here they are far more common. Calls follow the shape of the dose curve; as a rule, active = well fitted curve in the direction sought with a large enough effect; inconclusive = small, poorly fitted or top-dose-only effect, or another doubt; inactive = no such curve, though single readings can be large; an effect the other way counts as inactive or inconclusive. % is scaled to controls: 0 for no effect and ±100 for the full control effect; potency is read from the fitted curve at half-maximal effect.

What do the screens show for `CC(C)(C)OC(=O)N1CCC(c2c(C(=O)NCCN3CCc4ccccc4C3)cnn2-c2ccc(F)cc2F)CC1`?
DT40 TDP1 CPT: 21µM*; ALOX12 inh: -18%; DT40 TDP1 no CPT: 12µM*

What do the screens show for `COc1ccc(Br)cc1CN(C)C(=O)Cc1ccc(S(=O)(=O)N2CCOCC2)s1`?
DT40 TDP1 CPT: inconclusive; ELG1 repair inh: -28%; ALOX12 inh: -20%; DT40 TDP1 no CPT: 21µM*

Results for O=[N+]([O-])c1ccc2c(c1)C(=NO)c1cc(F)ccc1-2 ?
DT40 TDP1 CPT: 16µM*; ALOX12 inh: -6%; DT40 TDP1 no CPT: 12µM*

How did N=C1SCC(=O)N1c1ncc(Cc2ccccc2Cl)s1 do in these assays?
RORg inh: 126µM*; DT40 TDP1 CPT: inconclusive; ELG1 repair inh: inconclusive; VP16 counter: 0.71µM*; ALOX12 inh: 3%; DT40 TDP1 no CPT: inconclusive

How did CCOC(=O)c1[nH]c2c(c1C)C(=O)CC(c1ccc(F)cc1)C2 (centres undefined) do in these assays?
RORg inh: inconclusive; DT40 TDP1 CPT: 0.73µM*; ELG1 repair inh: inconclusive; VP16 counter: inconclusive; ALOX12 inh: 482%; DT40 TDP1 no CPT: 0.65µM*

What do the screens show for `Cc1ccc(O)c(C(=O)c2cc(C#N)c3nc4ccccc4n3c2)c1`?
RORg inh: 4%; DT40 TDP1 CPT: inconclusive; ELG1 repair inh: inconclusive; VP16 counter: 0%; ALOX12 inh: inconclusive; DT40 TDP1 no CPT: 9.2µM*

What do the screens show for `Cc1ccccc1-c1nc(NC2CCNCC2)c2ccccc2n1`?
RORg inh: 0%; DT40 TDP1 CPT: 13µM*; VP16 counter: 18%; ALOX12 inh: inconclusive; DT40 TDP1 no CPT: 12µM*

How did COC(=O)[C@@H]1Cc2ncn(Cc3ccc(OC)cc3)c2CN1Cc1cccc(C#N)c1 do in these assays?
ALOX12 inh: 70%[176 µM]

How did Cc1ncc(CO)c(/C=N/NC(=O)c2ccc(Br)cc2)c1O do in these assays?
RORg inh: 11µM*; ELG1 repair inh: inconclusive; VP16 counter: inconclusive

How did COc1ccc(NC(=O)Cn2ccc3cc(Cl)ccc32)c(OC)c1 do in these assays?
ALOX12 inh: 11%

Results for O=C(CCNS(=O)(=O)c1cccs1)N1CCN(c2cccc(Cl)c2)CC1 ?
RORg inh: 41%; DT40 TDP1 CPT: inconclusive; ELG1 repair inh: 2%; VP16 counter: -4%; ALOX12 inh: -5%; DT40 TDP1 no CPT: inconclusive

How did CC(=O)Oc1cccc(C(=O)Nc2ccc(-c3nc4cc(C)ccc4o3)cc2)c1 do in these assays?
ALOX12 inh: -1%

How did O=C(CNC(=O)C1COc2ccccc2O1)N/N=C\c1cccc(O)c1 (centres undefined) do in these assays?
RORg inh: 13%; DT40 TDP1 CPT: 8%; ELG1 repair inh: 2%; VP16 counter: 4%; ALOX12 inh: 13%; DT40 TDP1 no CPT: 4%

What do the screens show for `CC(C)C[C@H](NC(=O)c1nc[nH]c1C(=O)N[C@@H](CCCCNC(=O)OC(C)(C)C)C(=O)OC(C)(C)C)C(=O)OC(C)(C)C`?
RORg inh: 5µM*; DT40 TDP1 CPT: 21µM*; ELG1 repair inh: inconclusive; VP16 counter: 11µM*; ALOX12 inh: -4%; DT40 TDP1 no CPT: 21µM*
